Measurements reported in PubChem BioAssay.
The source made the active and inactive calls.

Test system: not listed separately
Experiment: forskolin-driven CRE-LacZ activity in PC12 – cell-based, CRE-LacZ reporter, forskolin-stimulated, primary screen (AID 1146);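 further: PC12 cells with 6xCRE LacZ reporter stimulated by forskolin 10 µM; beta-galactosidase reporter signal reflecting CREB driven transcription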
Conditions: luminescence, 4.5 h, higher = more signal, called active from +8 up or from −8 down

| SMILES | z-score |
| --- | --- |
| CC(C)(C)OC(=O)CC[C@]1(C(=O)N2CCOCC2)COC(c2ccc(OCCCO)cc2)=N1 | -0.841 (inactive) |
| C=CC[C@]1(C(=O)NCC(O)CO)N=C(c2ccc(OCCCO)cc2)O[C@H]1c1ccccc1CN=[N+]=[N-] (stereo partly specified) | -0.163 (inactive) |
| CCOC(=O)C1=CCC(c2cccn2C(=O)OC(C)(C)C)N(S(=O)(=O)c2ccc(C)cc2)C1 (stereo unspecified) | 19.4 (active) |
| COc1cc(Cc2cc3c(c(-c4ccccc4)n2)[Si](C(C)C)(C(C)C)OC3)cc(OC)c1OC | -0.437 (inactive) |
| COCCCNC(=O)[C@@]1(Cc2ccccc2I)c2ccccc2C(=O)N(Cc2ccccc2C(F)(F)F)[C@H]1c1ccc(CO)cc1 | 1.15 (inactive) |
| COc1ccc(CCNC(=O)[C@@H]2c3ccccc3C(=O)N(C(C)C)[C@H]2c2ccc(CO)cc2)cc1 | -0.859 (inactive) |
| Cc1ccc(N2C(=O)c3ccccc3[C@@H](C(=O)NCCN3CCOCC3)[C@@H]2c2ccc(CO)cc2)nc1 | -0.479 (inactive) |
| COc1cc2c(cc1O)C(C)N(Cc1sc3ccccc3c1Cl)CC2 (stereo unspecified) | -0.487 (inactive) |
| CC(C)(C)OC(=O)CC[C@@]1(C(=O)N2CCOCC2)N=C(c2ccc(OCCCO)cc2)O[C@@H]1c1ccccc1CN=[N+]=[N-] | -0.0177 (inactive) |
| CC[C@@H](O[Si](C#C[Si](C(C)C)(C(C)C)C(C)C)(C(C)C)C(C)C)c1cn([C@H](C)c2ccccc2)nn1 | 0.266 (inactive) |

Target: Streptavidin (Streptomyces avidinii) (UniProt P22629)
Sequence (P22629 whole entry, looked up): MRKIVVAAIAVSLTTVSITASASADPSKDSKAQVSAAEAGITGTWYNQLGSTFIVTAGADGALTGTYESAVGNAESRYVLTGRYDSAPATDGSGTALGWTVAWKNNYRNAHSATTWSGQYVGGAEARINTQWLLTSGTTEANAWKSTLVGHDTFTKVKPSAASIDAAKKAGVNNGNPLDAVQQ
Experiment: compounds binding control protein streptavidin – biophysical, small-molecule microarray, 635/667 nm fluorescence, artefact control for SMM compound annotation, primary screen (AID 1147);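 further: signal reflects streptavidin binding to arrayed compounds as a control protein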
Conditions: higher = more signal

| SMILES | composite z-score |
| --- | --- |
| CN1C2C=C(c3ccc(CO)cc3)C(C3C(=O)N(C(N)=O)C(=O)C32)C1C1CC1 (stereo unspecified) | 0.0747 |
| COc1cc(Cc2cc3c(c(CCc4ccccc4)n2)[Si](C(C)C)(C(C)C)O[C@H]3c2ccccc2)cc(OC)c1OC | 0.537 |
| C=CCOC(=O)[C@H]1[C@@H]2C(=O)O[C@@H](c3ccccc3)[C@@H](c3ccccc3)N2[C@@H](c2ccc(OCCOC(=O)[C@@H]3C[C@@H]4C(=O)N[C@@H](Cc5ccccc5)C(=O)N4[C@@H]3c3ccc(O)cc3)cc2)[C@]12C(=O)Nc1ccc(I)cc12 | 0.387 |
| CCOC(=O)C1=CC[C@@H](c2ccccc2)N(S(=O)(=O)c2ccc(C)cc2)[C@@H]1C#N | 0.814 |
| C=CC[C@]1(C(N)=O)N=C(c2ccc(OCCCO)cc2)O[C@H]1c1ccccc1N=[N+]=[N-] | 0.489 |
| COc1ccc(CCNC(=O)[C@@H]2c3ccccc3C(=O)N(Cc3cc(F)cc(C(F)(F)F)c3)[C@H]2c2ccc(CO)cc2)cc1 | 0.234 |
| CC(C)C[C@@H]1NC(=O)[C@@H]2C[C@H](C(=O)NCCCCCNC(=O)CS)[C@H](c3ccc(O)cc3)N2C1=O | -0.799 |
| C=CCNC(=O)[C@@H]1[C@H]2C(=O)O[C@H](c3ccccc3)[C@H](c3ccccc3)N2[C@H](c2ccc(OCCO)cc2)[C@@]12C(=O)N(C(=O)OCCOC)c1ccccc12 | -0.154 |
| CCCCC(=C=CC[C@@H](O)c1ccccc1OCCO)C[C@@H](O)c1ccccn1 | -0.231 |
| O=C1O[C@@H](c2ccccc2)[C@@H](c2ccccc2)N2[C@@H](c3ccccc3OCCO)[C@]3(C(=O)Nc4ccc(C#CC5(O)CCCCCC5)cc43)[C@@H](C(=O)N3CCCCCCC3)[C@H]12 | 2.41 |
| CCCCC(=C=CC[C@H](O)c1ccccc1OCCO)CCO | -0.356 |
| C=CCNC(=O)[C@@H]1[C@H]2C(=O)O[C@H](c3ccccc3)[C@H](c3ccccc3)N2[C@H](c2ccc(OCCO)cc2)[C@@]12C(=O)Nc1ccc(C#CC3=CCCCC3)cc12 | 1.06 |
| COCCOC(=O)N1C(=O)[C@@]2(c3cc(C#CCCO)ccc31)[C@H](c1ccc(O)cc1)N1[C@H](c3ccccc3)[C@H](c3ccccc3)OC(=O)[C@H]1[C@@H]2C(=O)NC[C@H](O)c1ccccc1 | -0.331 |
| [N-]=[N+]=Nc1ccccc1C[C@]1(C(=O)N2CCCCC2)N=C(c2ccc(OCCCO)cc2)O[C@H]1c1ccccc1 | 1.15 |
| COc1c(C)cc(-c2nc(-c3ccccc3)c3c(c2C)CO[Si]3(C(C)C)C(C)C)cc1C | -0.0316 |
| CC(C)N1CC=CC23O[C@@H]4/C=C\CCCOC(=O)C4[C@H]2C(=O)N(C(C)CO)[C@@H]3C1=O (stereo partly specified) | -0.938 |
| COC(=O)C1(CC(C)C)C=C2C(=C(C)C(=O)C2C)CN1 (stereo unspecified) | 0.351 |
| COCCCNC(=O)[C@@]1(Cc2ccccc2I)c2ccccc2C(=O)N(C2CCCCC2)[C@H]1c1ccc(CO)cc1 | -0.0972 |

| SMILES | composite z-score |
| --- | --- |
| O=C/C=C/c1ccc(-c2ccccc2)cc1 | 0.175 |
| COC(=O)C(CC#Cc1ccc2c(c1)[C@]1(C(=O)N2)[C@H](C(=O)N2CCN(c3ncccn3)CC2)[C@H]2C(=O)O[C@H](c3ccccc3)[C@H](c3ccccc3)N2[C@@H]1c1ccc(O)cc1)C(=O)OC | 2.27 |
| COc1ccc([Si](C)(C)[C@H]2[C@H](CC(=O)N3CCC[C@H]3CO)O[C@@]3(C(=O)N(C)c4ccccc43)[C@@H]2C)cc1 | -0.28 |
| CCCC=C(CCC)[C@@H](NC(=O)c1ccc(C(=O)OC)cc1)c1ccc(C(=O)OC)cc1 | 0.239 |
| Cc1ccc(S(=O)(=O)N2[C@@H](c3ccccc3)C(C(=O)O)=CC[C@H]2c2ccc(F)cc2)cc1 | 1.4 |
| C=C(C(=O)CC[C@@H](OC(=O)c1ccccc1-c1ccccc1C(=O)O)c1cccc(OCCO)c1)C(C)C | -0.364 |
| COC(=O)c1c2oc(c1C(=O)OC)C(=O)N[C@H](Cc1ccccc1)Cn1cc(nn1)C1(CCCCC1)NC(=O)N[C@H](CO)CC2 | -0.626 |
| C=CCNC(=O)[C@@H]1[C@H]2C(=O)O[C@H](c3ccccc3)[C@H](c3ccccc3)N2[C@H](c2ccc(O)cc2)[C@@]12C(=O)Nc1ccc(C#CC3=CCCCC3)cc12 | 1.72 |
| CC(C)(C)OC(=O)CC[C@]1(C(=O)N2CCOCC2)COC(c2ccc(OCCCO)cc2)=N1 | -0.0376 |
| C=CC[C@]1(C(=O)NCC(O)CO)N=C(c2ccc(OCCCO)cc2)O[C@H]1c1ccccc1CN=[N+]=[N-] (stereo partly specified) | 0.184 |
| CCOC(=O)C1=CCC(c2cccn2C(=O)OC(C)(C)C)N(S(=O)(=O)c2ccc(C)cc2)C1 (stereo unspecified) | 1.99 |
| COc1cc(Cc2cc3c(c(-c4ccccc4)n2)[Si](C(C)C)(C(C)C)OC3)cc(OC)c1OC | 1.89 |
| COCCCNC(=O)[C@@]1(Cc2ccccc2I)c2ccccc2C(=O)N(Cc2ccccc2C(F)(F)F)[C@H]1c1ccc(CO)cc1 | -0.253 |
| COc1ccc(CCNC(=O)[C@@H]2c3ccccc3C(=O)N(C(C)C)[C@H]2c2ccc(CO)cc2)cc1 | -0.896 |
| Cc1ccc(N2C(=O)c3ccccc3[C@@H](C(=O)NCCN3CCOCC3)[C@@H]2c2ccc(CO)cc2)nc1 | -1.42 |
| COc1cc2c(cc1O)C(C)N(Cc1sc3ccccc3c1Cl)CC2 (stereo unspecified) | 0.105 |
| CC(C)(C)OC(=O)CC[C@@]1(C(=O)N2CCOCC2)N=C(c2ccc(OCCCO)cc2)O[C@@H]1c1ccccc1CN=[N+]=[N-] | 1.05 |
| CC[C@@H](O[Si](C#C[Si](C(C)C)(C(C)C)C(C)C)(C(C)C)C(C)C)c1cn([C@H](C)c2ccccc2)nn1 | 0.693 |
